In PubChem BioAssay (Tox21):
Inconclusive results are not listed. Unmarked numbers belong to inactive results. Calls follow the shape of the dose curve; as a rule, active = well fitted activation curve with a large enough effect in the signal ratio in the repeat runs (not every such curve was filed as active); inconclusive = weak or mixed curves; inactive = flat fitted curve, though single readings scatter; the % refers to the signal ratio.

Test: qHTS assay to identify small molecule agonists of the TGF-beta/Smad signaling pathway (AID 1346859)
Settings: SBE-bla HEK293T, TGF-beta/Smad beta-lactamase reporter, 5 h; series mostly up to 76.8 µM; activation: at the top concentration
Excerpt: U.S. Tox21 Program National Center for Advancing Translational Sciences [NCATS] NIH Chemical Genomics Center [NCGC] U.S. Environmental Protection Agency [EPA] National Institutes of Environmental Health Sciences [NIEHS] National Toxicology Program [NTP] U.S. Food and Drug Administration [FDA] Tox21 Assay Overview: Transforming growth factor beta (TGF-beta) superfamily consists of a large number of structurally related dimeric proteins that act as hormones or local mediators in regulating a wide range of biological functions. This superfamily includes TGF-betas themselves, the bone morphogenetic proteins (BMPs) and the activins. These ligands induce oligomerization of serine/threonine receptor kinases and phosphorylate the cytoplasmic signaling molecules of Smad protein family. CellSensor SBE-bla HEK 293T cell line (Life Technologies, Carlsbad, CA), responsive to TGF-beta was used to screen Tox21 10K compound library for identification of agonists/antagonists of the Smad signaling pathway. This cell line contains a beta-lactamase reporter gene under control of the Smad binding element (SBE) stably integrated into HEK 293T cells.
Tox21 Assay Protocol Summary: SBE-bla HEK 293T cells were dispensed at 4,000/well in 6 uL of assay medium into black wall/clear-bottom 1536-well plates using a Multidrop Combi (ThermoFisher Scientific, Waltham, MA) dispenser. After the assay plates were incubated at 37 C and 5% CO2 for an overnight, 23 nL of compounds dissolved in DMSO, positive controls or DMSO only was transferred to the assay plate by a Pintool station (Kalypsys, San Diego, CA). The assay plates were incubated at 37 C and 5% CO2 for 5 hr. One uL of LiveBLAzer B/G FRET substrate (Life Technologies) was added using a Flying Reagent Dispenser (Aurora Discovery, San Diego, CA) and the plates were incubated at room temperature for 2 hr. Fluorescence intensity (405 nm excitation, 460 nm and 530 nm emissions) was measured using an Envision plate reader (PerkinElmer, Shelton, CT).
% is scaled to controls: 0 for no effect and ±100 for the full control effect.

Compared with O=C1CN2CCOC2(c2ccccc2Cl)c2cc(Cl)ccc2N1 (stereo not given), CN1C(=S)CN=C(c2ccccc2)c2cc(Cl)ccc21 is lower in “activation” value: -0.0549% [at 35.3 µM] for the first, -3.62% [at 35.3 µM] for the second.

Compared with O=C(CCCN1CCC(n2c(=O)[nH]c3ccccc32)CC1)c1ccc(F)cc1, O=C1OC(CCN2CCCCC2)OC1(c1ccccc1)c1ccccc1 (stereo not given) is higher in “activation” value: -2.02% [at 35.3 µM] for the first, 1.06% [at 35.3 µM] for the second.

Going from c1ccc(N2CCNCC2)cc1 to OC(c1ccccc1)(c1ccccc1)C1CCNCC1, the “activation” value rises from -2.78% [at 35.3 µM] to 3.82% [at 35.3 µM].

First: CC(C)(C)NCC(O)c1cc(Cl)c(N)c(Cl)c1 (stereo not given)
Second: CNCC(=O)c1ccc(O)c(O)c1
The “activation” value of the first is higher: 1.41% [at 35.3 µM] for the first, -0.225% [at 35.3 µM] for the second.

First: CC(=O)[C@H]1CC[C@H]2[C@@H]3CC[C@H]4C[C@H](O)CC[C@]4(C)[C@H]3C(=O)C[C@]12C
Second: CN1C[C@@H](NS(=O)(=O)N(C)C)C[C@@H]2c3cccc4c3c(cn4C)C[C@H]21
The “activation” value of the first is higher: -3.2% [at 35.3 µM] for the first, -3.23% [at 35.3 µM] for the second.

First: CCC(=O)C(CCN(C)C)(c1ccccc1)c1ccccc1
Second: CCN(CC)CCOC(=O)C(C)(c1ccccc1)c1ccccc1
The “activation” value of the first is lower: -6.94% [at 35.3 µM] for the first, -3.25% [at 35.3 µM] for the second.

Compared with COc1ccc(C(=O)N2CCCC2=O)cc1, CC(C)CC(N(C)C)C1(c2ccc(Cl)cc2)CCC1 (stereo not given) is lower in “activation” value: 4.85% [at 35.3 µM] for the first, 0.523% [at 35.3 µM] for the second.

Going from C[N+](=O)[O-] to O=[N+]([O-])c1ccc(CBr)cc1, the “activation” value rises from 0.0656% to 5.12%.

Going from CSc1ccc(C(=O)C(C)(C)N2CCOCC2)cc1 to CC(C)(C)C(=O)C(Oc1ccc(Cl)cc1)n1cncn1 (stereo not given), the “activation” value falls from -0.134% to -6.19%.

Going from N#CC(Cl)(Cl)Cl to N#Cc1c(Cl)cccc1Cl, the “activation” value rises from 0.258% to 1.09%.

Going from CCOC(=O)CP(=O)(OCC)OCC to CCOP(=S)(OCC)SCSP(=S)(OCC)OCC, the “activation” value falls from 2.82% to 0.312%.

Compared with CCCSC(=O)Cl, CCCCC(=O)Cl is higher in “activation” value: -0.685% for the first, 0.0188% for the second.

Compared with OCCSCSCCO, CCCSC(=O)N(CCC)CCC is higher in “activation” value: -0.846% for the first, 5.04% for the second.

Compared with O=c1oc2ccccc2c(O)c1C1CCCc2ccccc21 (stereo not given), c1coc(-c2nc3ccccc3[nH]2)c1 is higher in “activation” value: -3.33% for the first, -0.0964% for the second.

Compared with CCOC(=O)/C=C(C)/C=C/C[C@@H](C)CCCC(C)C, CCC/C(=N\OCC)C1=C(O)CC(CC(C)SCC)CC1=O (stereo not given) is higher in “activation” value: -5.1% for the first, 1.08% for the second.

Going from CCOP(=S)(OCC)Oc1ncn(-c2ccccc2)n1 to CCOP(=S)(Oc1cnc(C(C)(C)C)nc1)OC(C)C (stereo not given), the “activation” value rises from -0.0457% to 0.0161%.

Going from CCCCc1c(C)nc(NCC)[nH]c1=O to CCCCOC(=O)c1ccccc1C(=O)O, the “activation” value falls from -0.972% to -1.22%.

Going from CSc1nc(N=[N+]=[N-])nc(NC(C)C)n1 to CC(C)CC#N, the “activation” value falls from -2.31% to -4.33%.

First: O=[N+]([O-])c1cccc2c([N+](=O)[O-])cccc12
Second: CCC1(c2ccccc2)C(=O)N=C(O)NC1=O (stereo not given)
The “activation” value of the first is higher: 2.59% for the first, -1.3% for the second.

First: N#Cc1ccncc1
Second: CN(N=O)C(N)=O
The “activation” value of the first is lower: 0.241% for the first, 1.48% for the second.
